Activity calls are given as the source filed them. The calls were made as follows: active = hit-call score of the fitted dose curve at least 0.9, where 1 is the maximum; inactive = score below 0.9.
Columns and labels:
[1] = molecular target: CCAAT/enhancer-binding protein beta (Homo sapiens) (UniProt P17676); assay: ATG_C_EBP_CIS: Attagene CIS-FACTORIAL HepG2 Assay for human CCAAT/Enhancer Binding Protein (C/EBP) beta (AID 2282927); conditions: HepG2 Attagene cis-factorial transcription factor reporter; actives raise or lower the signal
Sequence of CCAAT/enhancer-binding protein beta (Homo sapiens) (P17676 whole entry, looked up): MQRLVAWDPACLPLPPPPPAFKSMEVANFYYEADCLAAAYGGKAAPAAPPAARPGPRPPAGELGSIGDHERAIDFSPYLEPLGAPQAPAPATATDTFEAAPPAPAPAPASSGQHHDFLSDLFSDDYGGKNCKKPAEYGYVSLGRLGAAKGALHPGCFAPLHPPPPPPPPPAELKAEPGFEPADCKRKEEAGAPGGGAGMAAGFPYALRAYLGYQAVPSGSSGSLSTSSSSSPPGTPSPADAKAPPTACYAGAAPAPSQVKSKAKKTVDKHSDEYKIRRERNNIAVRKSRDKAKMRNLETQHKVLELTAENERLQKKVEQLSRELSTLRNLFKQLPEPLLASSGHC
Procedure, shortened: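 HepG2, transient MRTU transfection, 24 h treatment. RT-PCR plus CE fluorescence; DMSO negative control, bidirectional fit.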

[2] = ATG_CMV_CIS: Attagene CIS-FACTORIAL HepG2 Assay for human CMV (Internal Marker) (AID 2282928); conditions: HepG2 CMV promoter reporter, transcription factor profiling; actives raise or lower the signal;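 also: endpoint acts as a background internal control marker rather than a target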
Procedure, shortened: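 Reporter transcripts from transfected HepG2 cells are isolated after 24 h of chemical dosing, reverse-transcribed and amplified. Fragments labeled with 6-FAM are cut with HpaI and quantified by capillary electrophoresis; DMSO defines baseline.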

[3] = ATG_DR4_LXR_CIS: Attagene CIS-FACTORIAL HepG2 Assay for human Liver X Receptor (LXR), DR4 submotif (AID 2282929); conditions: HepG2 Attagene DR4 cis-reporter, mRNA transcription; actives raise or lower the signal
Procedure, shortened: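 Cells were transfected with multiple reporter transcription units, exposed to chemicals for 24 hours, then lysed for RNA. Reporter mRNA induction was measured by RT-PCR with capillary electrophoresis detection and fitted in both directions relative to DMSO.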

[4] = molecular target: Aryl hydrocarbon receptor (Homo sapiens) (UniProt P35869); assay: ATG_Ahr_CIS: Attagene CIS-FACTORIAL HepG2 Assay for human Aryl Hydrocarbon Receptor (Ahr) (AID 2282930); conditions: HepG2 AhR cis-factorial reporter transcription; actives raise or lower the signal
Sequence of Aryl hydrocarbon receptor (Homo sapiens) (P35869 whole entry, looked up): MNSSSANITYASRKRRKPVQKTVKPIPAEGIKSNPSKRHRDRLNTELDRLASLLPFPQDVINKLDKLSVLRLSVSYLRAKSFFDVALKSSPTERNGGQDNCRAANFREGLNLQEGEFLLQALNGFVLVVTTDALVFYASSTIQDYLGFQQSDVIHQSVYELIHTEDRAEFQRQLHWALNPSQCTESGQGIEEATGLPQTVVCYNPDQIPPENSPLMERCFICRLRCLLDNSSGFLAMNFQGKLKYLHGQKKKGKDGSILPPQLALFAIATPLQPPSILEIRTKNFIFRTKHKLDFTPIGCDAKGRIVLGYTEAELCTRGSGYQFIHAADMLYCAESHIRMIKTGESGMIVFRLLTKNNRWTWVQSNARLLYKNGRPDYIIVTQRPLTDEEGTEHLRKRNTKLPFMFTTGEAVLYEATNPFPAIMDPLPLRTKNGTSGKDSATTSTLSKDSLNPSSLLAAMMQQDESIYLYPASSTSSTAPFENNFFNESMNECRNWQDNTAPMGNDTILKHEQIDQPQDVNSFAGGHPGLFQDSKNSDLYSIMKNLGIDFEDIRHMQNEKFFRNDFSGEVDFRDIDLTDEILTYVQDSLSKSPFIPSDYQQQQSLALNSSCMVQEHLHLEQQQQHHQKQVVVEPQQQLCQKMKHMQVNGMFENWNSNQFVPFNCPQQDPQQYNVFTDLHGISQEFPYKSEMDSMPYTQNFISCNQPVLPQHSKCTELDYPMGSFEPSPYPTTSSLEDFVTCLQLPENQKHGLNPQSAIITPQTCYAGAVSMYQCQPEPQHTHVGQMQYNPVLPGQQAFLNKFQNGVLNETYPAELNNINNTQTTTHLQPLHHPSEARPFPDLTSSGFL
Procedure, shortened: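 Endogenous factor activity is tracked through cis-promoter reporter units transfected into HepG2 cells. Transcript levels at 24 h are read by fluorescent RT-PCR and capillary electrophoresis, with activity in either direction scored relative to DMSO.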

[5] = ATG_AP_1_CIS: Attagene CIS-FACTORIAL HepG2 Assay for human Activator Protein 1 (AP-1) (AID 2282931); conditions: HepG2 Attagene cis-factorial AP-1 reporter mRNA; actives raise or lower the signal
Procedure, shortened: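 Endogenous transcription-factor activity in human HepG2 liver cells is read through a cis-promoter reporter transcript, sampled 24 h after dosing. Detection uses RT-PCR with capillary electrophoresis; values come from bidirectional fitting relative to DMSO.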

[6] = ATG_AP_2_CIS: Attagene CIS-FACTORIAL HepG2 Assay for human Activator Protein 2 (AP-2) (AID 2282932); conditions: HepG2 AP-2 cis-reporter, Attagene transcription factor profiling; actives raise or lower the signal
Procedure, shortened: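 Liver-derived HepG2 line, cis-reporter system measuring endogenous factors; 24 h dosing; reporter mRNA detected by fluorescent RT-PCR and capillary electrophoresis.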

[7] = ATG_BRE_CIS: Attagene CIS-FACTORIAL HepG2 Assay for human Bone Morphogenetic Protein (BMP) Response Element (BRE) (AID 2282933); conditions: HepG2 BMP response element reporter, Attagene transcription factor profiling; actives raise or lower the signal
Procedure, shortened: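 Read-out: reporter mRNA induction quantified by RT-PCR and capillary electrophoresis after 24 h chemical exposure of transfected HepG2 cells. Endogenous factor activity on the BMP response element; gain or loss fitted against DMSO baseline.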

[8] = molecular target: Retinoic acid receptor alpha (Homo sapiens) (UniProt P10276); assay: ATG_DR5_RAR_CIS: Attagene CIS-FACTORIAL HepG2 Assay for human Retinoic Acid Receptor Alpha (RARE), DR5 submotif (AID 2282934); conditions: HepG2 Attagene cis-factorial RARE DR5 reporter, mRNA; actives raise or lower the signal
Sequence of Retinoic acid receptor alpha (Homo sapiens) (P10276 whole entry, looked up): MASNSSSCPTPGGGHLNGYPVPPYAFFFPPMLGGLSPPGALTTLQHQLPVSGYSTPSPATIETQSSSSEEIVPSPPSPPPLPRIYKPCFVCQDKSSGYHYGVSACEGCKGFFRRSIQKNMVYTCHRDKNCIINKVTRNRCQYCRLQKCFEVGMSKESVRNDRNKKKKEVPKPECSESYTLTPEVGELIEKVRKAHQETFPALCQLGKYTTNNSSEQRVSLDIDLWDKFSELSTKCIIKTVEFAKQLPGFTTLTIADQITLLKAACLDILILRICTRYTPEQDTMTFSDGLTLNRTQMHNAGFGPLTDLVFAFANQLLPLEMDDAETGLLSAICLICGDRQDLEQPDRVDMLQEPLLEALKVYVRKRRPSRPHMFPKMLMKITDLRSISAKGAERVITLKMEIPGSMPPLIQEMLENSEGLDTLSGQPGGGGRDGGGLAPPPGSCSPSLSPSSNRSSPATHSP
Procedure, shortened: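 After 24 h of chemical exposure, transiently transfected HepG2 cells were lysed for total RNA; the DR5-regulated reporter transcript was quantified via RT-PCR and capillary electrophoresis, with activity fitted bidirectionally against DMSO.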

[9] = molecular target: Transcription factor E2F1 (Homo sapiens) (UniProt Q01094); assay: ATG_E2F_CIS: Attagene CIS-FACTORIAL HepG2 Assay for human E2F Transcription Factor 1 (AID 2282935); conditions: HepG2 Attagene cis-reporter, E2F reporter RNA transcripts; actives raise or lower the signal
Sequence of Transcription factor E2F1 (Homo sapiens) (Q01094 whole entry, looked up): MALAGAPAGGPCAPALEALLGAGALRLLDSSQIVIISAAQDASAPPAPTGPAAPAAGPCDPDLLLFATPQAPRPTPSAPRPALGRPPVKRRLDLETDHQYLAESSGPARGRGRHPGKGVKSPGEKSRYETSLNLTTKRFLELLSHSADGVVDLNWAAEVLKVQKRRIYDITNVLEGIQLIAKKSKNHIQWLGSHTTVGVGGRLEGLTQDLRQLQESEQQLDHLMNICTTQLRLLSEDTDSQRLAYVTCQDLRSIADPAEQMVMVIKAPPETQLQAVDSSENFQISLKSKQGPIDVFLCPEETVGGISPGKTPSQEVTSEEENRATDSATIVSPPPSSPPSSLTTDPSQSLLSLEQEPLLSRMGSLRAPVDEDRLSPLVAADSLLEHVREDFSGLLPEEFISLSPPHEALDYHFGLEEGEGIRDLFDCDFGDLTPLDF
Procedure, shortened: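 Liver-derived HepG2 cells expressing transfected promoter-driven reporter units received test chemical for 24 hours. Signal gains or losses were fitted bidirectionally against DMSO.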

[10] = ATG_E_Box_CIS: Attagene CIS-FACTORIAL HepG2 Assay for human Enhancer Box (E-box) (AID 2282936); conditions: HepG2 E-box cis-reporter transcription, actives raise or lower the signal
Procedure, shortened: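 In this cell-based setup, HepG2 cells bearing transfected promoter-driven reporter units were exposed to chemicals for 24 h; reporter transcripts were amplified, 6-FAM-labelled, cut with HpaI and sized by capillary electrophoresis.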

[11] = ATG_M_61_CIS: Attagene CIS-FACTORIAL HepG2 Assay for M61 Transcription Factor (Internal Marker) (AID 2282937); conditions: HepG2 Attagene CIS-FACTORIAL M61 internal marker reporter; actives raise or lower the signal
Procedure, shortened: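 Cells were transfected with reporter units under cis-regulatory promoters, treated with chemicals for 24 h, then lysed for RNA. Reporter transcripts were quantified by RT-PCR and capillary electrophoresis, and activity was fitted bidirectionally against DMSO.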

[12] = ATG_EGR_CIS: Attagene CIS-FACTORIAL HepG2 Assay for human Early Growth Response 1 (EGR1) (AID 2282938); conditions: HepG2 Attagene CIS-FACTORIAL EGR reporter mRNA; actives raise or lower the signal
Procedure, shortened: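 Endogenous TF activity in HepG2 liver cells was gauged through cis-promoter reporter constructs transiently transfected. After 24 h dosing, reporter mRNA was quantified by RT-PCR and capillary electrophoresis, and curves fitted in both directions versus DMSO.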

[13] = ATG_M_19_CIS: Attagene CIS-FACTORIAL HepG2 Assay for M19 Transcription Factor (Internal Marker) (AID 2282939); conditions: HepG2 Attagene CIS-FACTORIAL M19 internal marker reporter; actives raise or lower the signal
Procedure, shortened: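 Readout: fluorescent reporter-transcript fragments by capillary electrophoresis after RT-PCR. Human HepG2 liver cells carried transfected MRTU constructs reporting endogenous transcription-factor activity; exposure 24 h. Gain or loss of signal fitted relative to DMSO.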

[14] = molecular target: Hepatocyte nuclear factor 3-beta (Homo sapiens) (UniProt Q9Y261); assay: ATG_FoxA2_CIS: Attagene CIS-FACTORIAL HepG2 Assay for human Forkhead box A2 (FOXA2) (AID 2282942); conditions: HepG2 cis-reporter transcription factor activity, 24 h; actives raise or lower the signal
Sequence of Hepatocyte nuclear factor 3-beta (Homo sapiens) (Q9Y261 whole entry, looked up): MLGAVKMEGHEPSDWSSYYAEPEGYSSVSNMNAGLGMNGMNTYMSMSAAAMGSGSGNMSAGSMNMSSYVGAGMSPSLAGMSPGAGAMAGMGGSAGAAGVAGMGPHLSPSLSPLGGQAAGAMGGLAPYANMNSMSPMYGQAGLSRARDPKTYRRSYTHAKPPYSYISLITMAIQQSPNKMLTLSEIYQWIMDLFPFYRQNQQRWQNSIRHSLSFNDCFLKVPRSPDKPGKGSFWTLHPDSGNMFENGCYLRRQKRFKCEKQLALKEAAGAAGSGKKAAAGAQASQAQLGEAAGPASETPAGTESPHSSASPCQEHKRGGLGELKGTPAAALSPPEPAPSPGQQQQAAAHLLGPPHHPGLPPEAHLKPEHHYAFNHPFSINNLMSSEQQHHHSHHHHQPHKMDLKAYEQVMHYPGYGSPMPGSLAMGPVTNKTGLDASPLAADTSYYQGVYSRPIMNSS
Procedure, shortened: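 Endogenous transcription factor activity was read in HepG2 cells carrying transiently transfected cis-promoter reporter units. After 24 h dosing, reporter mRNA was quantified by RT-PCR and capillary electrophoresis, and values fitted bidirectionally versus DMSO.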

[15] = ATG_FoxO_CIS: Attagene CIS-FACTORIAL HepG2 Assay for human Forkhead box O (FoxO) (AID 2282943); conditions: HepG2 Attagene cis-reporter, FoxO element, mRNA; actives raise or lower the signal
Procedure, shortened: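 Transfected HepG2 reporter cells exposed to test chemical for 24 h; reporter RNA measured by reverse transcription, PCR and fluorescent capillary electrophoresis; curves fitted for increases and decreases against DMSO.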

[16] = ATG_GATA_CIS: Attagene CIS-FACTORIAL HepG2 Assay for human GATA Binding Protein (AID 2282944); conditions: HepG2 GATA cis-element reporter, Attagene multiplex mRNA; actives raise or lower the signal
Procedure, shortened: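 Read-out: fluorescent reporter mRNA fragments resolved by capillary electrophoresis after RT-PCR. Human liver HepG2 cells carried transiently transfected cis-regulated reporter constructs; chemicals incubated 24 h; gain or loss of signal fitted relative to DMSO.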

[17] = ATG_GLI_CIS: Attagene CIS-FACTORIAL HepG2 Assay for human Zinc Finger Protein GLI1 (AID 2282945); conditions: HepG2, Attagene cis-factorial reporter mRNA, GLI element; actives raise or lower the signal
Procedure, shortened: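 Transiently transfected HepG2 cells report endogenous transcription factor activity via cis-element-driven reporter units. After 24 h compound exposure, reporter mRNA was measured by RT-PCR with capillary electrophoresis; bidirectional fitting against DMSO baseline.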

[18] = ATG_Ets_CIS: Attagene CIS-FACTORIAL HepG2 Assay for human Erythroblast Transformation Specific (ETS) (AID 2282941); conditions: HepG2 ETS cis-reporter transcription, actives raise or lower the signal
Procedure, shortened: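 Bidirectional fit versus DMSO of reporter mRNA signal, detected by RT-PCR and capillary electrophoresis in HepG2 cells transiently transfected with cis-element reporters and dosed 24 h.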

Measured: AC50

CN(C)CCOc1ccc(/C(=C(/CCCl)c2ccccc2)c2ccccc2)cc1
active: [3] 1990 nM
inactive: [1] | [2] | [4] | [5] | [6] | [7] | [8] | [9] | [10] | [11] | [12] | [13] | [14] | [15] | [16] | [17]

CCCCOC(=O)CCCCCCCC(=O)OCCCC
inactive: [1] | [2] | [3] | [4] | [5] | [6] | [7] | [9] | [10] | [11] | [12] | [13] | [18] | [14] | [15] | [17]

CCO/C=C1\N=C(c2ccccc2)OC1=O
inactive: [1] | [2] | [3] | [4] | [5] | [6] | [7] | [8] | [9] | [10] | [11] | [12] | [13] | [18] | [14] | [15] | [16] | [17]

CCCN(CCC)S(=O)(=O)c1ccc(C(=O)O)cc1
inactive: [1] | [2] | [3] | [4] | [5] | [6] | [7] | [8] | [9] | [10] | [12] | [13] | [18] | [14] | [15] | [16] | [17]

CCCCCCCC(=O)OCC(O)CO (stereo not given)
inactive: [1] | [2] | [3] | [4] | [5] | [6] | [7] | [8] | [9] | [10] | [11] | [12] | [13] | [18] | [14] | [15] | [16] | [17]

C=CCOC(=O)CCCCCC
inactive: [1] | [2] | [4] | [5] | [6] | [7] | [8] | [9] | [11] | [12] | [13] | [18] | [14] | [15] | [16] | [17]

CC(C)CC(C)CC(O)CC(C)C (stereo not given)
inactive: [1] | [2] | [3] | [4] | [5] | [6] | [7] | [9] | [10] | [11] | [12] | [13] | [18] | [14] | [15] | [16] | [17]

Cc1ccc2c(c1)C(=O)OC2=O
inactive: [1] | [2] | [3] | [4] | [5] | [6] | [7] | [8] | [9] | [10] | [11] | [12] | [13] | [18] | [14] | [15] | [16] | [17]

COc1ccc(OC)c(N=Nc2c(O)ccc3ccccc23)c1
inactive: [1] | [2] | [3] | [5] | [6] | [7] | [8] | [9] | [10] | [11] | [12] | [13] | [18] | [14] | [15] | [16] | [17]
active: [4] 510 nM

From PubChem BioAssay (EPA / NIEHS)
